This is an account of results in PMC7862700, “An all-to-all approach to the identification of sequence-specific readers for epigenetic DNA modifications on cytosine”.

Common to all, as to assay: DAPPL (digital affinity profiling via proximity ligation, sequencing); 10 mM Tris-HCl pH 7.5, 50 mM NaCl, 1 mM DTT, 4% glycerol, room temperature, 30 min; GST-TFs on glutathione beads, 16-mer random dsDNA library, 0.1% formaldehyde crosslink after washing; high values mean tight binding
Settings in all cases: protein: recombinant; tags: N-terminal GST; dsDNA, one strand shown

The target of one test is T1, ERF (Homo sapiens, UniProt P50548 1-548).
T1 sequence: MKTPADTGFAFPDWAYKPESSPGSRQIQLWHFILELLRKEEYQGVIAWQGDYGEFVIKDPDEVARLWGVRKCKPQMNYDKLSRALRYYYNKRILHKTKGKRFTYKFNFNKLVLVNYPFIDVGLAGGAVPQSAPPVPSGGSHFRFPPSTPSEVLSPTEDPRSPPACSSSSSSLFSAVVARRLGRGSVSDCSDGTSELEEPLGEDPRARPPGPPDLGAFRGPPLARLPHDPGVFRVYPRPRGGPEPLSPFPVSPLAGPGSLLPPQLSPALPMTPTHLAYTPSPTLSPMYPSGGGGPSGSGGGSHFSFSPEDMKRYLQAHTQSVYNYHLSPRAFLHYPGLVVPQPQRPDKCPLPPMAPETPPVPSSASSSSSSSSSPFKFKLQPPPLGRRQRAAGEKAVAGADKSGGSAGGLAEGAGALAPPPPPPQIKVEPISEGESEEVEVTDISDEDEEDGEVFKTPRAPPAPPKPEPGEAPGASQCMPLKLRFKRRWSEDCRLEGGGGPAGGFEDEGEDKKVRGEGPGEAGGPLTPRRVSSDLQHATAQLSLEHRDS
The procedure, abridged: (§1)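 Binding signal is each hexamer's read frequency for a factor divided by its frequency in the tag-only sample. The factors were GST-fused human transcription factors from yeast, captured on glutathione beads, DNA-barcoded and pooled with that sample. Pools were incubated with 200 nmole of a random double-stranded 16-mer DNA library in Tris/NaCl/DTT/glycerol buffer at room temperature for 30 min, then washed, crosslinked with 0.1% formaldehyde, proximity-ligated with BsaI/T4 ligase (1 h, 37 °C), PCR-amplified and sequenced on an Illumina NextSeq500.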

A further test concerns the target T2, ETV3L (Homo sapiens, UniProt Q6ZN32 1-361).
T2 sequence: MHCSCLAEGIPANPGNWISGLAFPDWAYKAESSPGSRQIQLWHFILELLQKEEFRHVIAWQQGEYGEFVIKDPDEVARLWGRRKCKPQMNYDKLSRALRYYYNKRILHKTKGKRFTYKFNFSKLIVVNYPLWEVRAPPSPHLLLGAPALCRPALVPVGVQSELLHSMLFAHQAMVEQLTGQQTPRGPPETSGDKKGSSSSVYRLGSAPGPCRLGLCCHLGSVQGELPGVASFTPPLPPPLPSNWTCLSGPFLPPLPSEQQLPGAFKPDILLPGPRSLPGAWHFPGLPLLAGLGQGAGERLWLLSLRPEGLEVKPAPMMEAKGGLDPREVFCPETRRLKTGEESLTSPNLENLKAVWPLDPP
In outline: as §1

The target of a further test is T3, ETS2 (Homo sapiens, UniProt P15036 1-469).
T3 sequence: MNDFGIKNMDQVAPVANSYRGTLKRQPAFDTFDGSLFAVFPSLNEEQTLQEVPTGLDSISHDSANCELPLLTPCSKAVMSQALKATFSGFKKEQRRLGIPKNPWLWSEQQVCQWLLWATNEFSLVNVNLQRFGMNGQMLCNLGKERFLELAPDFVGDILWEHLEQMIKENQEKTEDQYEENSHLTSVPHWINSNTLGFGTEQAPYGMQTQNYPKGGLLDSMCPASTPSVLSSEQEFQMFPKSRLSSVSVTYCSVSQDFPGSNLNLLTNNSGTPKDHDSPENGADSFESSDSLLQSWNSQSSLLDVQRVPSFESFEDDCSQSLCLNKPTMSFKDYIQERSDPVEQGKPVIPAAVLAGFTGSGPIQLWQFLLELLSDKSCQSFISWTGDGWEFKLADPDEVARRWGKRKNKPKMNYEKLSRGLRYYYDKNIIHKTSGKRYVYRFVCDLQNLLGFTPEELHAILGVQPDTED
The procedure, abridged:
as §1

Another test concerns the target T4, SPDEF (Homo sapiens, UniProt O95238 1-335).
T4 sequence: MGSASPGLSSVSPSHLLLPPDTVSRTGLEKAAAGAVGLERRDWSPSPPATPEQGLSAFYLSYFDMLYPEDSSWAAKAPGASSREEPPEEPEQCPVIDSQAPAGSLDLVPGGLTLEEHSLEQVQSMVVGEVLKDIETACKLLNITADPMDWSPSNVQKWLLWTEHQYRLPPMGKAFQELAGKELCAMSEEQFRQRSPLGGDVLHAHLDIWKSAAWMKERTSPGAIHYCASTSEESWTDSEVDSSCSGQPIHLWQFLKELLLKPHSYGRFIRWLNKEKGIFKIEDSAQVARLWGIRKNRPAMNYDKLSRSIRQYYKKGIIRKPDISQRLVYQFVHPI
In outline:
as §1

A further test deals with T5, ETV7 (Homo sapiens, UniProt Q9Y603 1-341).
T5 sequence: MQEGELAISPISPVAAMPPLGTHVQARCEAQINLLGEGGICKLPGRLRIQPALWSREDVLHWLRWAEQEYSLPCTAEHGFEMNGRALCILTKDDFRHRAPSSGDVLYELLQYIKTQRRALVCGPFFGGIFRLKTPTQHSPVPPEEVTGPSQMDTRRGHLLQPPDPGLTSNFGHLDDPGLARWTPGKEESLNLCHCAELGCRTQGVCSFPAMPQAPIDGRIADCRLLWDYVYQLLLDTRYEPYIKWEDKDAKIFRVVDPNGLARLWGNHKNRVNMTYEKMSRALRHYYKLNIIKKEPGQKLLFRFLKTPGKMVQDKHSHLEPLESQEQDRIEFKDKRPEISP
In outline:
as §1

Another test deals with T6, ELF5 (Homo sapiens, UniProt Q9UKW6-2 1-255).
T6 sequence: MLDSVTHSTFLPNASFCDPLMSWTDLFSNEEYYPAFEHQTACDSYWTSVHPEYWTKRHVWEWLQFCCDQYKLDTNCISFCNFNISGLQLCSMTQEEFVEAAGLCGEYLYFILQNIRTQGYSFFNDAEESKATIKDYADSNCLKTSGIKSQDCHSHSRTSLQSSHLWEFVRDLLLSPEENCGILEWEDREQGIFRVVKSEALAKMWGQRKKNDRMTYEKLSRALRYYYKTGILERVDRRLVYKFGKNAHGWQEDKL
In outline:
as §1

For another test, the target named is T7, ETV3 (Homo sapiens, UniProt P41162-2 1-143).
T7 sequence: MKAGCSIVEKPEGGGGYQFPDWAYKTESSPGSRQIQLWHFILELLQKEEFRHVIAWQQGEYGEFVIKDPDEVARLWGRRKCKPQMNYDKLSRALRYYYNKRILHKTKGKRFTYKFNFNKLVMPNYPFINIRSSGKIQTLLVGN
In outline: as §1

The target of a further test is ETV6 (Homo sapiens, UniProt P41212 1-452). In outline: as §1
Sequence of ETV6 (P41212 whole entry): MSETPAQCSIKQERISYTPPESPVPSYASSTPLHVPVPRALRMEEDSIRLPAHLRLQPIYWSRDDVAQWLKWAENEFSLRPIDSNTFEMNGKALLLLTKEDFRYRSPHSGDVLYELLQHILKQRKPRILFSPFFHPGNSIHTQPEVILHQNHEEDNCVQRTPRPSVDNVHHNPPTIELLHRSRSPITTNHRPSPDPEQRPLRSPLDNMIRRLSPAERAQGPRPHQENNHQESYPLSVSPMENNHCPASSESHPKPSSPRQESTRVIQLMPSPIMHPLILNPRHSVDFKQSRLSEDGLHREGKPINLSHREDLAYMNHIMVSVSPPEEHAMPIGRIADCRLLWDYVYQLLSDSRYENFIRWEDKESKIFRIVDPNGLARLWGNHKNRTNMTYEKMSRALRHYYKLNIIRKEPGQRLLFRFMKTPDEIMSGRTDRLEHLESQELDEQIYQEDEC

Turning to TTGTTT, the binding signal in the test with ERF is 1.45 fold enrichment (6-mer frequency, TF over GST control); in the test with ETV3L, 1.46 fold enrichment (6-mer frequency, TF over GST control); with ETS2, 1.39 fold enrichment (6-mer frequency, TF over GST control); with SPDEF, 1.32 fold enrichment (6-mer frequency, TF over GST control); with ETV7, 1.6 fold enrichment (6-mer frequency, TF over GST control); in the test with ELF5 it was 1.37 fold enrichment (6-mer frequency, TF over GST control). Besides, the binding signal was 1.5 fold enrichment (6-mer frequency, TF over GST control) with ETV3 and 1.53 fold enrichment (6-mer frequency, TF over GST control) with ETV6.
Turning to ACTTCA, the binding signal with ERF is 1.33 fold enrichment (6-mer frequency, TF over GST control); with ETV3L it was 1.4 fold enrichment (6-mer frequency, TF over GST control); with ETS2, 1.42 fold enrichment (6-mer frequency, TF over GST control); in the test with SPDEF, 1.37 fold enrichment (6-mer frequency, TF over GST control); in the test with ETV7, 1.54 fold enrichment (6-mer frequency, TF over GST control); in the test with ELF5 it was 1.4 fold enrichment (6-mer frequency, TF over GST control). The binding signal was 1.29 fold enrichment (6-mer frequency, TF over GST control) with ETV3 and 1.35 fold enrichment (6-mer frequency, TF over GST control) with ETV6.
Turning to ATGACT, the binding signal in the test with ERF is 1.36 fold enrichment (6-mer frequency, TF over GST control); with ETV3L, 1.47 fold enrichment (6-mer frequency, TF over GST control); with ETS2 it was 1.42 fold enrichment (6-mer frequency, TF over GST control); in the test with SPDEF, 1.29 fold enrichment (6-mer frequency, TF over GST control); with ETV7, 1.38 fold enrichment (6-mer frequency, TF over GST control); with ELF5 it was 1.32 fold enrichment (6-mer frequency, TF over GST control). Besides, the binding signal with ETV3 was 1.27 fold enrichment (6-mer frequency, TF over GST control); with ETV6, 1.3 fold enrichment (6-mer frequency, TF over GST control).
As for TCCATA, the binding signal with ERF was 1.37 fold enrichment (6-mer frequency, TF over GST control); with ETV3L, 1.27 fold enrichment (6-mer frequency, TF over GST control); with ETS2, 1.25 fold enrichment (6-mer frequency, TF over GST control); with SPDEF, 1.27 fold enrichment (6-mer frequency, TF over GST control); with ETV7, 1.14 fold enrichment (6-mer frequency, TF over GST control); in the test with ELF5, 1.22 fold enrichment (6-mer frequency, TF over GST control). For the same sequence, the binding signal in the test with ETV3 was 1.22 fold enrichment (6-mer frequency, TF over GST control); with ETV6, 1.27 fold enrichment (6-mer frequency, TF over GST control).
Regarding ACTTTA, the binding signal in the test with ERF was 1.12 fold enrichment (6-mer frequency, TF over GST control); with ETV3L it was 1.26 fold enrichment (6-mer frequency, TF over GST control); in the test with ETS2, 1.25 fold enrichment (6-mer frequency, TF over GST control); in the test with SPDEF it was 1.08 fold enrichment (6-mer frequency, TF over GST control); with ETV7, 1.29 fold enrichment (6-mer frequency, TF over GST control); with ELF5 it was 1.15 fold enrichment (6-mer frequency, TF over GST control). In addition, the binding signal with ETV3 is 1.19 fold enrichment (6-mer frequency, TF over GST control); with ETV6, 1.18 fold enrichment (6-mer frequency, TF over GST control).
Turning to TTAACA, the binding signal with ERF was 1.19 fold enrichment (6-mer frequency, TF over GST control); with ETV3L it was 1.2 fold enrichment (6-mer frequency, TF over GST control); with ETS2, 1.19 fold enrichment (6-mer frequency, TF over GST control); with SPDEF, 1.21 fold enrichment (6-mer frequency, TF over GST control); with ETV7 it was 1.18 fold enrichment (6-mer frequency, TF over GST control); in the test with ELF5 it was 1.14 fold enrichment (6-mer frequency, TF over GST control). Moreover, the binding signal in the test with ETV3 is 1.19 fold enrichment (6-mer frequency, TF over GST control); with ETV6, 1.11 fold enrichment (6-mer frequency, TF over GST control).
Turning to AATTCC, the binding signal was 1.65 fold enrichment (6-mer frequency, TF over GST control) with ERF; 1.87 fold enrichment (6-mer frequency, TF over GST control) in the test with ETV3L; 1.86 fold enrichment (6-mer frequency, TF over GST control) with ETS2; 1.98 fold enrichment (6-mer frequency, TF over GST control) in the test with SPDEF; 1.7 fold enrichment (6-mer frequency, TF over GST control) with ETV7; 2.39 fold enrichment (6-mer frequency, TF over GST control) with ELF5. In addition, the binding signal with ETV3 was 2.09 fold enrichment (6-mer frequency, TF over GST control); in the test with ETV6, 1.97 fold enrichment (6-mer frequency, TF over GST control).
Regarding TTGTTA, the binding signal is 1.28 fold enrichment (6-mer frequency, TF over GST control) in the test with ERF; 1.35 fold enrichment (6-mer frequency, TF over GST control) with ETV3L; 1.34 fold enrichment (6-mer frequency, TF over GST control) with ETS2; 1.26 fold enrichment (6-mer frequency, TF over GST control) with SPDEF; 1.35 fold enrichment (6-mer frequency, TF over GST control) with ETV7; 1.29 fold enrichment (6-mer frequency, TF over GST control) with ELF5. Further, the binding signal is 1.3 fold enrichment (6-mer frequency, TF over GST control) with ETV3 and 1.33 fold enrichment (6-mer frequency, TF over GST control) in the test with ETV6.
